Source: PubChem BioAssay
Most compounds without a hit are left out; they make up all but 0.86% or so of the library.
TAR Tat displ = HIV-1 TAR-Tat binding disruption; HIV-1 TAR RNA, Tat peptide displacement FRET; hits give high values; 100,000 compounds, 0.6% hits; AID 1259389; z-score (no concentration beside the values); active = z-score of 3 or more in at least 2 runs
CDC25B CDK2 inh = human CDC25B-CDK2/CyclinA binding inhibition; 94,000 compounds, 0.72% hits; z-score (no concentration beside the values); AID 1259370; P30305+P24941; HTRF CDC25B-CDK2/CyclinA binding, anti-His/anti-Flag; hits give high values; in the data active = z-score above about 3.2
Numbers without * were called inactive; . = no result given.

SMILES | TAR Tat displ | CDC25B CDK2 inh
O=c1c(O)cccc2c([C@H]3Oc4cc(O)cc(O)c4C[C@H]3O)cc(O)c(O)c12 | 11.9* | .
CC1CCN(C(=O)c2cc3c(s2)-c2ccsc2CC3)CC1 | 1.29 | .
O=C(c1cnn(-c2cccc(F)c2)c1C1CCNCC1)N1CCN(c2ncccn2)CC1 | 0.96 | .
COc1ccc(N2CSC3=C(C#N)C(c4ccc(Br)cc4)CC(=O)N3C2)c(OC)c1 (centres undefined) | 0.32 | 2.4
Cc1cc2c3c([nH]c2cc1S(=O)(=O)Nc1ccc(F)c(F)c1)CC(C)(C)CC3=O | -1.21 | .
CN1CCOc2ccc(S(=O)(=O)NC3CCCCC3)cc21 | 1.08 | .
N#CC1=C2N=C(N)c3ccccc3N2C2=C(C(=O)CCC2)C1c1cccc(Cl)c1 (centres undefined) | -3.56 | 19.5*
Cc1sc2ncn(CC(=O)N3CCN(C)CC3)c(=O)c2c1S(=O)(=O)N1CCCCC1 | . | -0.41
COc1ccc(C(=O)N2CCC(c3ccccc3OC)CC2)cc1 | . | -0.81
Cc1ccc(CSc2nc3c(c(=O)[nH]2)C(c2ccc(O)c(O)c2)CC(=O)N3)cc1 (centres undefined) | 12.5* | 0.11
CC(C)C(=O)N(c1ccc2oc(=O)sc2c1)S(=O)(=O)c1cccs1 | 0.34 | -2.75
O=C(CSc1n[nH]c(-c2ccncc2)n1)c1c[nH]c2ccccc12 | -0.52 | 6.81*
O=c1[nH]c2ccc(NCc3ccc(-c4ccccc4)o3)cc2[nH]1 | -0.75 | 3.6
COC(=S)Nc1cccc(C(F)(F)F)c1 | . | -1.75
CN1CCc2c(n(CC(O)CN3C(=O)c4ccccc4S3(=O)=O)c3ccccc23)C1=O (centres undefined) | 0.59 | 19.4*
O=C(NC1CCCC1)N1CC=C(c2c[nH]c3ccccc23)CC1 | -6.89 | .
Cc1ccc(S(=O)(=O)N2CCN(c3nc4ccccc4nc3-n3nc(C)cc3C)CC2)c(C)c1 | 0.71 | -0.67
O=C(O[C@@H]1Cc2c(O)cc(O)cc2O[C@@H]1c1ccc(O)c(O)c1)c1cc(O)c(O)c(O)c1 | 29.2* | .
O=C(O)C1Nc2c(O)cccc2C2C=CCC12 (centres undefined) | . | 3.8
O=S1(=O)C[C@H](NCc2ccco2)[C@@H](S(=O)(=O)c2cccs2)C1 | -0.2 | -1.43
O=C(O)c1ccc2c(c1)C1C=CCC1C(c1ccc(F)cc1)N2 (centres undefined) | 10.4* | 0.41
Nc1ccc2nc(SCC(=O)c3ccc(Br)cc3)sc2c1 | -1.35 | -4.38
CSc1ccc(C2NCCc3c2[nH]c2ccccc32)cc1 (centres undefined) | -0.2 | -0.7
COc1ccc2cc(NC(=O)Nc3ccc(OC)c4cccnc34)n(C)c2c1 | 0.07 | 14.4*
CCOC(=O)c1sc(=S)n(-c2ccc(F)c(F)c2)c1N | 17.3* | .
SMILES | TAR Tat displ | CDC25B CDK2 inh
CCCCN(C)C(=O)CCCn1nc(C)n2c(cc3occc32)c1=O | 0.64 | -0.61
Cn1c(SCC(=O)Nc2ccc3[nH]c(=O)[nH]c3c2)nnc1-c1ccccc1 | 0.78 | -0.17
COCC1=CC2CC(C1)C[B-]1(C2)Oc2cccc3ccc[n+]1c23 (centres undefined) | . | 5.18*
O=c1c2oc3nc4c(cc3c2ncn1Cc1ccccc1)CCCC4 | 0.26 | .
C=CCOc1ccc(C2CC(=O)Nc3c2c(C)nn3-c2nncc(-c3ccc(F)cc3)n2)cc1 (centres undefined) | 15.8* | -1.66
N#C/C(=C\c1ccc(OCc2cc(F)cc(F)c2)cc1)S(=O)(=O)c1ccccc1 | . | -1.67
CCOc1cc(CNc2ccc(O)cc2)cc(Br)c1OCc1cccs1 | -6.52 | -0.71
O=S(=O)(Nc1ccc(-c2cnco2)cc1)c1ccc(Cl)c(Cl)c1 | . | -0.52
CN(C)S(=O)(=O)c1ccc(C(=O)Nc2sc3c(c2C(N)=O)CCCC3)cc1 | 3.39 | -2.28
O=C(NCc1cccnc1)C1CCN(c2nc3ccccc3o2)CC1 | . | -1.03
CC1CCN(C(=O)CSc2nc(-c3ccco3)nc3cc(=O)[nH]n23)CC1 | 9.23* | .
O=C(c1ccc2c(c1)OCO2)N1CCN(c2ncnc3c2nnn3-c2ccc(F)cc2)CC1 | 1.33 | .
CSc1ccc(C2CC(=O)N3CN(Cc4ccccc4)CSC3=C2C#N)cc1 (centres undefined) | -2.18 | 1.54
Oc1cc(O)c2c(c1)O[C@H](c1cc(O)c(O)c(O)c1)[C@H](O)C2 | 29.9* | .
Cc1c(C(=O)OCC2CCCO2)[nH]c2c1C(=O)CC(c1cccs1)C2 (centres undefined) | . | -0.89
COCCNC(=O)CCc1nc2sc3c(c2c(=O)[nH]1)CCCCC3 | 0.44 | .
O=C(O[C@@H]1Cc2c(O)cc(O)cc2O[C@@H]1c1cc(O)c(O)c(O)c1-c1c([C@H]2Oc3cc(O)cc(O)c3C[C@H]2OC(=O)c2cc(O)c(O)c(O)c2)cc(O)c(O)c1O)c1cc(O)c(O)c(O)c1 | 28.8* | .
CCCc1nnc(NC(CC)OC(=O)c2cc(C)nc3ccccc23)s1 (centres undefined) | 1.86 | -1.19
Cc1csc2nc(CN(C)c3ccccc3)cc(=O)n12 | 4.55* | .
N#CC1=C2SCN(Cc3cccnc3)CN2C(=O)CC1c1ccc(F)cc1 (centres undefined) | 1.05 | 0.53
COCCN1CCn2c(nc3cc(Nc4nnc(C)c5ccccc45)ccc32)C1 | 1.61 | 14.2*
O=C(CSc1nccn(-c2ccccc2)c1=O)Nc1ccccc1 | 0.53 | .
O=C1CC(c2ccco2)CC2=C1C(c1ccco1)Nc1ccccc1N2 (centres undefined) | 0.63 | -0.52
CCc1nnc(NC(=O)c2cc(=O)n3c(nc4ccccc43)s2)s1 | 3.75* | .
Cc1cccc(C(=O)N2c3ncnn3C3(CCCCC3)[C@@H]3CCCC[C@@H]32)c1 | 9.19* | 0.37
SMILES | TAR Tat displ | CDC25B CDK2 inh
Cc1nnc(NC(=O)C(=O)c2cc(C)n(-c3ccc(Cl)cc3)c2C)s1 | 1.19 | 0.27
Cn1c(SCc2ccc(F)cc2)nc(=O)c2c1NC(=O)CC2c1cccc(O)c1 (centres undefined) | -0.43 | -1.23
Cc1ccc(C(=O)c2cn(Cc3ccc(F)cc3)c3cc4c(cc3c2=O)OCCO4)cc1 | -3.17 | -0.53
COc1ccc(N2CSC3=C(C#N)C(c4cccc(OC)c4OC)CC(=O)N3C2)cc1 (centres undefined) | -5.68 | 4*
CSc1ccc(C2CC(=O)N3CN(Cc4ccco4)CSC3=C2C#N)cc1 (centres undefined) | 0.97 | 1.96
COc1ccc(CCNC(=S)Nc2ccc(Cl)cc2Cl)cc1OC | . | -0.98
COc1ccc2c(=O)c(-c3cc4c(cc3OC)OCO4)coc2c1 | 20* | .
O=S1(=O)C[C@H](N2CCN(c3ccccc3F)CC2)[C@@H](S(=O)(=O)c2ccc(Cl)cc2)C1 | 0.78 | -1.7
CC1=C(C(=O)OCC2CCCO2)C(c2ccccc2C)C2=C(CC(C)(C)CC2=O)N1 (centres undefined) | 5.05* | -5.53
CC(=O)Nc1ccc(C2=N/C(=C/c3cn(C(C)=O)c4ccccc34)C(=O)O2)cc1 | . | 0.27
O=C1C[C@@H](c2ccccc2)Oc2cc(O)cc(O)c21 | 1.88 | .
CC(C)CC(=O)N[C@H](C(=O)N[C@H](C(=O)N[C@@H](CC(C)C)[C@@H](O)CC(=O)N[C@@H](C)C(=O)N[C@@H](CC(C)C)[C@@H](O)CC(=O)O)C(C)C)C(C)C | 19* | .
Oc1ccc2c(c1)O[C@H](c1ccc(O)c(O)c1)[C@@H](O)C2 | 3.12 | .
Cc1nc(N2CCCC(C(=O)NC3CC3)C2)c2c(C)noc2n1 (centres undefined) | 10.9* | .
